High-throughput results deposited in PubChem BioAssay by several laboratories.
CYP2C19 inh: inhibitors of human CYP2C19. CYP2C19 Supersomes, luciferin-H EGE luminescence, 30 min. 96,000 tested, 21% active. P33261. inhibition, % at 5 µM;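 active = CYP2C19 inhibition above a set limit at 5 µM in the primary screen, cut at about 50% in these data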;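 also: plate controls were negative control wells for no effect and 2.5 mM tranylcypromine positive control for full effect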
CYP2C9 activ: increases human cytochrome P450 2C9 activity; P11712; recombinant CYP2C9, luciferin-H conversion, luminescence; active compounds read high; factor 1 = untreated enzyme, 0 = blocked; activation factor at 5 µM; 96,000 tested, 1.4% active;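 active = activation factor of 2 or more for CYP2C9 at a 5 µM dose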;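 also: 0 = sulfaphenazole-blocked wells and 1 = vehicle-only wells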
Target sequence (P11712 whole entry, looked up): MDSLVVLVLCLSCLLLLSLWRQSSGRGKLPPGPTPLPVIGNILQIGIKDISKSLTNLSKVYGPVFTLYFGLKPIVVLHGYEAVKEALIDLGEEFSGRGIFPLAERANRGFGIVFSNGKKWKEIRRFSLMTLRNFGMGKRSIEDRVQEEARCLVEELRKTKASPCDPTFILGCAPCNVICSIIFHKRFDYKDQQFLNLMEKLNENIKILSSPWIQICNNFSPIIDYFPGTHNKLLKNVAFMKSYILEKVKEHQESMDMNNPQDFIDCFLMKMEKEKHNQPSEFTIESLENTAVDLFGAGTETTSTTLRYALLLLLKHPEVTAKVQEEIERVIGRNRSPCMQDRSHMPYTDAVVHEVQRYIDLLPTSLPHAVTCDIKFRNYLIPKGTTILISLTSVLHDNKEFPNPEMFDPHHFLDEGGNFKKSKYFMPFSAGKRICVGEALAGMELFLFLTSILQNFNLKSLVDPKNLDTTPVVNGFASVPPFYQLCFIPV
CYP2C9 inh: human CYP2C9 inhibition | inhibition, % at 5 µM | CYP2C9 Supersomes, luciferin-H conversion, luminescence | AID 777 | 96,000 tested, 20% active | P11712;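 active = blocking of liver enzyme CYP2C9 beyond about 50% at 5 µM, limit read from the data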
CYP2C19 act: cytochrome P450 2C19 (human) activation; 96,000 tested, under 10 active; AID 1025; recombinant CYP2C19, luciferin-H EGE luminescence; active compounds read high; 0 = fully inhibited enzyme, 1 = untreated enzyme; activation factor at 5 µM; P33261;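 active = activation factor of at least 2 at 5 µM in the primary screen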;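 also: 0 = wells with 2.5 mM tranylcypromine and 1 = vehicle-only wells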
Measles CPE: protection of cells from measles virus. protection (pct of control), % at 4 µM. Measles virus-infected cells, CPE protection, absorbance. AID 841. 140,000 tested, 1.5% active; in the data active = protection mostly above about 24%, no sharp cut-off; inactive = mostly below about 26%
Starred values were filed as active, the others as inactive; . = no result given. The list is not random: actives were taken first. Their share in the collection is about 22%.

SMILES | CYP2C19 inh | CYP2C9 activ | CYP2C9 inh | CYP2C19 act | Measles CPE
CNC(=O)c1[nH]cnc1C(=O)Nc1cccc(OC)c1 | 67* | 0.7 | 32 | 0.3 | 6
COCCN(CC(=O)NCc1ccc(F)cc1)C(=O)CCC(=O)Nc1nccs1 | 1 | 0.9 | 12 | 1 | 5
O=Cc1ccccc1Oc1ccccc1 | 12 | 0.9 | 6 | 0.9 | 4
COc1cccc(-n2c(SCC(=O)NCCc3ccccc3)nnc2-c2ccoc2C)c1 | 98* | 0.1 | 88* | 0 | 7
CCn1c2ccccc2c2nnc(SCCCn3c(=O)[nH]c4ccccc43)nc21 | 78* | 0.1 | 88* | 0.2 | 3
Cc1cc(C)cc(CSc2nnc(C)c(=O)[nH]2)c1 | 16 | 0.1 | 86* | 0.8 | 7
CC(C)C(=O)N(Cc1ccc2c(c1)OCO2)Cc1ccccn1 | 76* | 0.8 | 16 | 0.2 | 18
Cc1ccc2nc(-c3ccc(NC(=O)CSc4ccccc4)cc3)[nH]c2c1 | 35 | 0.4 | 59* | 0.7 | 9
CC(C)N=C(NC#N)SCc1ccccc1F | 85* | 0.5 | 49 | 0.2 | 9
COC(=O)CSc1nnc(-c2ccccc2OC)n1-c1ccc(C)cc1 | 22 | 0.8 | 20 | 0.8 | 4
Cc1ccc(Oc2nnc(-c3ccccc3)c3ccccc23)cc1 | 8 | 0.4 | 58* | 0.9 | 3
Cc1cc2cc(CNS(=O)(=O)c3ccccc3)ccc2n1C | 100* | 0.3 | 74* | 0 | 14
Cc1ccc(-n2ncc(C(=O)NCc3ccc4c(c3)OCO4)c2NC(=O)c2ccco2)cc1C | 64* | 0.1 | 87* | 0.4 | 0
COc1ccc(C(=O)C(OC(=O)c2ccc(C)c(NC(C)=O)c2)c2ccccc2)cc1 (configuration not stated) | 41 | 0.4 | 62* | 0.6 | 10
Cn1nnnc1SCc1nc2ccccc2s1 | 64* | 1.2 | -20 | 0.4 | 10
Cc1ccn2cc(CSc3ccccc3)nc2c1 | 47 | 1 | -3 | 0.5 | 20
CCOC(=O)c1sc(=S)n(C)c1NC(=O)c1ccccc1Cl | . | . | . | . | 9
Cc1cccc(N(CC(=O)NCCSCc2ccco2)S(=O)(=O)c2ccccc2)c1 | 68* | 0.3 | 71* | 0.3 | 4
O=C(CN(Cc1ccccc1Cl)C(=O)Cn1nnc(-c2cccs2)n1)NCC1CCCO1 (configuration not stated) | 27 | 0.6 | 40 | 0.7 | 3
Cc1onc(-c2c(F)cccc2Cl)c1C(=O)OCC(=O)NC(c1ccccc1)c1ccccc1 | 30 | 0.2 | 84* | 0.7 | 4
CCOC(=O)c1c(C)[nH]c(C(=O)Cn2nnc(-c3ccccc3Cl)n2)c1C | 19 | 0.2 | 82* | 0.8 | 11
COc1ccc(-n2c(SCC(=O)N3CCc4ccccc43)nnc2-c2c[nH]c3ccccc23)cc1 | . | . | . | . | 14
CN(C)S(=O)(=O)c1ccc(N2CCCC2)c(C(=O)Nc2nc3ccccc3s2)c1 | . | . | . | . | 15
Cc1c(N=Cc2ccccn2)c(=O)n(-c2ccccc2)n1C | 0 | 1 | 3 | 1 | 14
CC(=O)Nc1ccc(OCC(=O)NC(C)C(C)C)cc1 (configuration not stated) | 15 | 0.9 | 13 | 0.8 | 9
SMILES | CYP2C19 inh | CYP2C9 activ | CYP2C9 inh | CYP2C19 act | Measles CPE
COc1ccc(N2CCN(C(CNS(=O)(=O)c3cc(F)ccc3F)c3cccnc3)CC2)cc1 (configuration not stated) | 74* | 0.4 | 57* | 0.3 | 9
Cc1ccc2c(c1)nnn2C1CCN(S(=O)(=O)c2ccc(C(=O)NC3CCCC3)cc2)CC1 | 21 | 0.5 | 50* | 0.8 | 7
CC(C)OC(=O)CSc1nc(N)c(C#N)c(-c2cccs2)c1C#N | 23 | 1 | 3 | 0.8 | 1
COC(=O)c1cc2sccc2n1Cc1nc(-c2cccc(Cl)c2)oc1C | 16 | 0.5 | 46 | 0.8 | 8
CCCC(C(=O)NC1CCCC1)N(C(=O)Cn1nnc(-c2ccc(C)o2)n1)c1ccccc1OC (configuration not stated) | 88* | 0.2 | 81* | 0.1 | 8
C(=N\n1cnnc1)/c1cn(Cc2ccccc2)c2ccccc12 | 85* | 0.3 | 66* | 0.2 | 2
O=C(CSc1nnc2n1CCCN2C(=S)Nc1ccc(Cl)cc1)c1ccccc1 | . | . | . | . | 15
COC(=O)c1ccc(/C=N/OCC(=O)NC2CCCC(C)C2C)cc1 (configuration not stated) | 23 | 0.6 | 40 | 0.8 | 13
CC12C(=O)N(Cc3ccccc3)C(=O)C1C1C=CC2C1 (configuration not stated) | 89* | 0.8 | 20 | 0.1 | 12
N#Cc1nc(-c2cccs2)oc1NCc1ccc(Cl)cc1 | 11 | 0.8 | 21 | 0.9 | 2
O=C(Cc1ccccc1)Nn1c(-c2ccccc2)nc2ccccc2c1=O | . | . | . | . | 4
FC(F)(F)c1cccc(-n2cccc2/C=N/n2cnnc2)c1 | 44 | 0.8 | 20 | 0.6 | 11
S=c1[nH]nc(Cc2cccc3ccccc23)o1 | . | . | . | . | 17
FC(F)(F)c1cccc(N2CCN(C(=S)NC3CCCCC3)CC2)c1 | . | . | . | . | 4
CCOc1ccc(C2NC(=O)c3ccccc3O2)cc1 (configuration not stated) | 40 | 0.8 | 15 | 0.6 | 5
O=C(NCc1cccc(C(F)(F)F)c1)c1cccc(Cl)c1Cl | . | . | . | . | 13
COc1ccc(CC(=O)Nc2ccc3c(c2)CCC3)cc1OC | 81* | 1.3 | -35 | 0.2 | 2
CC(=O)c1ccc(N2CCN(C(=O)c3ccc(OCc4c(C)noc4C)cc3)CC2)cc1 | -1 | 0.6 | 41 | 1 | 6
CCCN1Cc2cccc(C(=O)N3CCN(c4ccccc4)CC3)c2C1=O | 50* | 0.7 | 29 | 0.5 | 11
Cc1cc(C(=O)CSc2nncs2)c(C)n1-c1ccc2c(c1)OCO2 | 86* | 0.5 | 53* | 0.1 | 16
CCOc1cc(CNc2ccccc2)cc(Br)c1OCc1ccccc1F | 30 | 0.5 | 54* | 0.7 | 4
COc1cc(NS(=O)(=O)c2ccc(NC(C)=O)cc2)ncn1 | 8 | 1 | 3 | 0.9 | 3
CCOC(=O)N1CCN(CC(=O)c2c[nH]c3ccc(F)cc23)CC1 | 46 | 0.5 | 51* | 0.5 | 5
CC(=O)NC(=O)c1nnn(Cc2ccccc2)c1NC(C)=O | -6 | 0.9 | 6 | 1.1 | 2
CNc1nc(C)c(C(=O)c2ccc(Cl)cc2)s1 | 66* | 0.4 | 61* | 0.3 | 14
SMILES | CYP2C19 inh | CYP2C9 activ | CYP2C9 inh | CYP2C19 act | Measles CPE
Cc1cccc2cc(C(c3nnnn3C(C)(C)C)N(Cc3ccco3)CC3CCCO3)c(=O)[nH]c12 (configuration not stated) | 24 | 0.4 | 56* | 0.8 | 16
COC(=O)CN(c1ccc(OC)cc1)S(=O)(=O)c1ccc(OC)c(OC)c1 | 94* | 0.8 | 16 | 0.1 | 18
CCOC(=O)Cc1csc(NC(=S)NC(=O)c2ccccc2)n1 | . | . | . | . | 4
O=C(NC(=S)NNC(=O)c1ccccc1[N+](=O)[O-])c1ccccc1 | . | . | . | . | 24
C=CCNc1oc(-c2ccc(OC)cc2)nc1C#N | 49 | 0.7 | 31 | 0.5 | 3
COc1ccc(C(=O)c2ccccc2Cl)cc1 | 81* | 2.5* | -154 | 0.2 | 21
